Data: PubChem BioAssay (NCI)
About 83,000 compounds went through this panel and 20% of them were active in at least one assay; those are over-represented in the sample as a whole.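 Plates (96-well) were seeded with cells, treated with compound at one concentration, and incubated for 48 hours before percent growth was determined.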 Activity calls are given as the source filed them. The calls were made as follows: active = growth percent below 10; inactive = the rest.

Experiments:
Assay in all cases: NCI-60 one-dose screen, 48 h (100 = growth as untreated, 0 = no growth, -100 = all killed)
Conditions in all cases: 10 µM unless noted
NCI-H23 lung = tested on: NCI-H23 lung
NCI-H226 lung = tested on: NCI-H226 lung
NCI-H322M lung = tested on: NCI-H322M lung
HOP-62 NSCLC = tested on: HOP-62 NSCLC
NCI-H460 lung = tested on: NCI-H460 lung
HOP-92 NSCLC = tested on: HOP-92 NSCLC
NCI-H522 lung = tested on: NCI-H522 lung
A549/ATCC NSCLC = tested on: A549/ATCC NSCLC
786-0 renal = tested on: 786-0 renal
COLO 205 colon = tested on: COLO 205 colon
DU-145 prostate = tested on: DU-145 prostate
K-562 leukemia = tested on: K-562 leukemia
MALME-3M melanoma = tested on: MALME-3M melanoma
MDA-MB-231 breast = tested on: MDA-MB-231 breast
RXF 393 renal = tested on: RXF 393 renal
SF-268 CNS = tested on: SF-268 CNS
SF-295 CNS = tested on: SF-295 CNS
SF-539 CNS = tested on: SF-539 CNS
UACC-257 melanoma = tested on: UACC-257 melanoma
M14 melanoma = tested on: M14 melanoma

Measured: growth

CCN1C(=S)N(c2ccccc2)C2C1NN=c1s/c(=C3\C(=O)N(C(C)C)c4ccccc43)c(=O)n12 (stereo not given)
inactive: NCI-H23 lung 75.4% | NCI-H226 lung 66.7% | NCI-H322M lung 82.8% | HOP-62 NSCLC 73.4% | NCI-H460 lung 47.8% | HOP-92 NSCLC 100% | NCI-H522 lung 78.6% | A549/ATCC NSCLC 57.8% | 786-0 renal 93.7% | COLO 205 colon 89.4% | DU-145 prostate 58% | K-562 leukemia 87.2% | MALME-3M melanoma 60.7% | MDA-MB-231 breast 36.5% | RXF 393 renal 107% | SF-268 CNS 95.8% | SF-295 CNS 98.9% | SF-539 CNS 10.4% | UACC-257 melanoma 92.7% | M14 melanoma 81.8%

COc1cc(NS(=O)(=O)c2ccc(-c3cnc(C4CC4)o3)cc2)ccc1F
active: NCI-H522 lung 0.251% | COLO 205 colon 3.71% | SF-539 CNS 1.5%
inactive: NCI-H23 lung 33.6% | NCI-H226 lung 36.7% | NCI-H322M lung 49.5% | HOP-62 NSCLC 41.8% | NCI-H460 lung 18.7% | HOP-92 NSCLC 33.8% | A549/ATCC NSCLC 34.4% | 786-0 renal 31.4% | DU-145 prostate 23% | K-562 leukemia 12.2% | MALME-3M melanoma 55.8% | MDA-MB-231 breast 24.2% | RXF 393 renal 12.4% | SF-268 CNS 55.7% | SF-295 CNS 15.6% | UACC-257 melanoma 69% | M14 melanoma 19%

Cc1cc(N2CCN(CCNc3ccnc4cc(Cl)ccc34)CC2)nc(N2CCOCC2)n1
inactive: NCI-H23 lung 42.8% | NCI-H226 lung 79.5% | NCI-H322M lung 74.9% | HOP-62 NSCLC 81.4% | NCI-H460 lung 64.6% | HOP-92 NSCLC 47.7% | NCI-H522 lung 76.5% | A549/ATCC NSCLC 71.4% | 786-0 renal 74% | COLO 205 colon 11.6% | DU-145 prostate 74.8% | K-562 leukemia 14.6% | MALME-3M melanoma 60.1% | MDA-MB-231 breast 34.3% | RXF 393 renal 42.9% | SF-268 CNS 70.4% | SF-295 CNS 75.5% | SF-539 CNS 29.6% | UACC-257 melanoma 54% | M14 melanoma 48%

COC(=O)[C@@H](CCCCNC(=O)[C@]12CCC(C)(C)C[C@@H]1C1=CC[C@@H]3[C@@]4(C)C/C(=C/c5ccco5)C(=O)C(C)(C)[C@@H]4CC[C@@]3(C)[C@]1(C)CC2)NC(=O)[C@]12CCC(C)(C)C[C@@H]1C1=CC[C@@H]3[C@@]4(C)C/C(=C/c5ccco5)C(=O)C(C)(C)[C@@H]4CC[C@@]3(C)[C@]1(C)CC2
inactive: NCI-H23 lung 106% | NCI-H226 lung 103% | NCI-H322M lung 93.9% | HOP-62 NSCLC 104% | NCI-H460 lung 107% | HOP-92 NSCLC 114% | NCI-H522 lung 94.1% | A549/ATCC NSCLC 100% | 786-0 renal 104% | COLO 205 colon 120% | DU-145 prostate 115% | K-562 leukemia 95.8% | MALME-3M melanoma 102% | MDA-MB-231 breast 92.4% | RXF 393 renal 119% | SF-268 CNS 104% | SF-295 CNS 101% | SF-539 CNS 97.1% | UACC-257 melanoma 100% | M14 melanoma 107%

Cn1ccnc1C(=O)/C=C/c1ccc(C(=O)Nc2ccc(Cl)cc2)cc1
active: NCI-H23 lung -18.7% | NCI-H322M lung 0.414% | HOP-62 NSCLC -4.38% | NCI-H460 lung -28.7% | NCI-H522 lung -5.14% | A549/ATCC NSCLC 6.96% | 786-0 renal -78.8% | COLO 205 colon 1.1% | K-562 leukemia 2.13% | MDA-MB-231 breast 1.85% | RXF 393 renal -57.1% | SF-268 CNS 0.451% | SF-539 CNS -73.4% | M14 melanoma 6.17%
inactive: NCI-H226 lung 16.8% | HOP-92 NSCLC 17% | DU-145 prostate 10.9% | MALME-3M melanoma 51.5% | SF-295 CNS 27.3% | UACC-257 melanoma 51.6%

Cc1cccc(CNc2c3ccccc3nc3ccccc23)c1
inactive: NCI-H23 lung 29.7% | NCI-H226 lung 40.6% | NCI-H322M lung 40.3% | HOP-62 NSCLC 40.4% | NCI-H522 lung 52.1% | A549/ATCC NSCLC 22.6% | 786-0 renal 24.2% | DU-145 prostate 33.9% | MALME-3M melanoma 14.1% | MDA-MB-231 breast 38.7% | SF-268 CNS 52% | SF-295 CNS 25.3% | SF-539 CNS 11.7% | UACC-257 melanoma 36.2% | M14 melanoma 22.8%
active: NCI-H460 lung 8.71% | HOP-92 NSCLC 7.05% | COLO 205 colon -16.2% | K-562 leukemia 1.88% | RXF 393 renal -1.71%

CSc1nc2ccccc2cc1/C=C1/C=C(c2ccccc2)NC1=O
inactive: NCI-H23 lung 87.4% | NCI-H226 lung 92.9% | NCI-H322M lung 93% | HOP-62 NSCLC 79.1% | NCI-H460 lung 84.7% | HOP-92 NSCLC 70.2% | NCI-H522 lung 74.6% | A549/ATCC NSCLC 81.9% | 786-0 renal 93.2% | COLO 205 colon 93.8% | DU-145 prostate 93.2% | K-562 leukemia 35.7% | MALME-3M melanoma 86.9% | MDA-MB-231 breast 86.6% | RXF 393 renal 84.6% | SF-268 CNS 87.2% | SF-295 CNS 67% | SF-539 CNS 96.4% | UACC-257 melanoma 86.8% | M14 melanoma 66.8%
